The supplement of paper PMC3334620
The full ranking holds about 33,000 sequences; the median of “E-score (-0.5 to 0.5)” is about -0.016, and the highest 2% start at about 0.3. Only a selection was taken, and the highest values are over-represented in it overall.

target: T1, Yer184c (UniProt P39961); assay: PBM E-score (8-mer binding enrichment) (E-score (-0.5 to 0.5)); higher = stronger / more preferred TF binding; settings: protein concentration: 100 nM; construct: GST-full length
T1 sequence: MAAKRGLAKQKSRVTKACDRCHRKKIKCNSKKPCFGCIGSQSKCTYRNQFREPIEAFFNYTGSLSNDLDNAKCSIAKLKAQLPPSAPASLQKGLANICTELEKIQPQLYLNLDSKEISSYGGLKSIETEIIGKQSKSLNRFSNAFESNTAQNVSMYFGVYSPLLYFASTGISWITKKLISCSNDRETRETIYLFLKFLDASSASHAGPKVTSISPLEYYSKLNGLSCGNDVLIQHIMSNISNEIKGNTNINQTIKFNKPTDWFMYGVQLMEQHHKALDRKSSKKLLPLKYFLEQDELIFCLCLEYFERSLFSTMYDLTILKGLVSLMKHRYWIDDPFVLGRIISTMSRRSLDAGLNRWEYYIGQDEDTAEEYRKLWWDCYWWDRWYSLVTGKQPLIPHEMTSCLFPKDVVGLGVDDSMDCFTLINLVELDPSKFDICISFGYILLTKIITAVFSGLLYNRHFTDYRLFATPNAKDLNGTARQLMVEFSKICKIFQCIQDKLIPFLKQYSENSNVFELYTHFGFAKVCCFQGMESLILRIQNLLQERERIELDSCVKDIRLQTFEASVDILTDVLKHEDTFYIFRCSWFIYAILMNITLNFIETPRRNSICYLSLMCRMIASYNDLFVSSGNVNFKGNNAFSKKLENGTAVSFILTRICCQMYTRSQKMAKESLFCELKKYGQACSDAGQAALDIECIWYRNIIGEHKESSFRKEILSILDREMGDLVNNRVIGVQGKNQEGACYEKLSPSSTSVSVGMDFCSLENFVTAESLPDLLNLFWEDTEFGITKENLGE
How it was run: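 PURExpress in vitro transcription/translation supplied GST-tagged yeast transcription factors, either full-length or DNA-binding domain. Applied at about 100-200 nM to universal all-10-mer Agilent arrays double-stranded by primer extension, the bound protein was detected with fluorescent anti-GST. E-scores, modified Wilcoxon-Mann-Whitney statistics, were given by the Universal PBM Analysis Suite to ungapped eight-base words pooled with their reverse complements after masliner normalisation.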

First: GCTGCACA
Second: CGCAGTGC
The “PBM E-score” value of the first is higher: -0.159 for the first, -0.204 for the second.

Going from AAAGGGAG to CAGTCTTA, the “PBM E-score” value rises from -0.313 to -0.0806.

Compared with TTCAAAAA, TTCAAGAA is higher in “PBM E-score” value: 0.228 for the first, 0.312 for the second.

Compared with GTCAAGAA, CAGCCATG is lower in “PBM E-score” value: 0.0525 for the first, -0.329 for the second.

Going from CGGGCTAC to AGAATTTA, the “PBM E-score” value rises from 0.00991 to 0.121.

Going from AACGCCGT to AACGCCGA, the “PBM E-score” value rises from 0.119 to 0.415.

Compared with CACGCCGA, TACGCCGA is higher in “PBM E-score” value: 0.153 for the first, 0.237 for the second.

First: AACGCCGC
Second: AACGCCGG
The “PBM E-score” value of the first is lower: 0.116 for the first, 0.317 for the second.

First: CCCTAAAA
Second: AAACGAGG
The “PBM E-score” value of the first is lower: -0.238 for the first, -0.124 for the second.

Compared with GCTATAAC, GATCTGTA is lower in “PBM E-score” value: -0.00042 for the first, -0.0435 for the second.

Compared with GCTCGGCA, CTTCGGCC is lower in “PBM E-score” value: 0.288 for the first, 0.272 for the second.

Going from ATTCGGCC to CATCGGCA, the “PBM E-score” value falls from 0.292 to 0.211.

First: GTTCGGCA
Second: CTTCGGCA
The “PBM E-score” value of the first is higher: 0.368 for the first, 0.333 for the second.

Going from ATTCGGCG to ATTCGGTG, the “PBM E-score” value falls from 0.282 to 0.155.

Compared with GTTCGGTA, GGTCGGCA is lower in “PBM E-score” value: 0.29 for the first, 0.112 for the second.

First: ATTCGGTA
Second: ATTCGGCA
The “PBM E-score” value of the first is higher: 0.329 for the first, 0.318 for the second.

Compared with AAGCGTGT, CACACTGC is higher in “PBM E-score” value: -0.217 for the first, -0.155 for the second.

Compared with GATTGGCC, AGGGTGAA is lower in “PBM E-score” value: -0.0975 for the first, -0.136 for the second.

Going from AATTGTCG to CCGAACCG, the “PBM E-score” value rises from 0.035 to 0.329.

First: CGGAACCG
Second: CCGAACGC
The “PBM E-score” value of the first is higher: 0.364 for the first, 0.274 for the second.

Going from CCGAACGA to CGGAACCA, the “PBM E-score” value rises from 0.245 to 0.338.

First: AGGAACCG
Second: CCGAACCA
The “PBM E-score” value of the first is higher: 0.179 for the first, 0.154 for the second.

Going from CCGAACCC to GGGAACCA, the “PBM E-score” value falls from 0.0527 to -0.222.

First: CCGAACGG
Second: TGGAACCA
The “PBM E-score” value of the first is higher: 0.325 for the first, 0.138 for the second.

Going from CGGAACCC to ACTTATAA, the “PBM E-score” value falls from 0.279 to 0.221.

Going from GATCTAGC to CAACTACC, the “PBM E-score” value rises from -0.195 to -0.0226.

Going from ATCCCATC to ATGCACCC, the “PBM E-score” value rises from -0.19 to -0.147.

First: CGGAAAAG
Second: GGAAAAAA
The “PBM E-score” value of the first is lower: 0.248 for the first, 0.304 for the second.

First: CGGAAAAA
Second: AGAAATAA
The “PBM E-score” value of the first is higher: 0.394 for the first, 0.19 for the second.

Going from CGGAAAAC to GGAAATAA, the “PBM E-score” value falls from 0.349 to 0.319.

Going from CGGAAACC to CGAAATAA, the “PBM E-score” value rises from 0.188 to 0.255.

Going from GGGAAAAC to GGGAAAAA, the “PBM E-score” value rises from -0.00619 to 0.123.

First: AGGAAAAA
Second: GGAAAAAC
The “PBM E-score” value of the first is higher: 0.168 for the first, 0.124 for the second.

First: CCAACCAC
Second: AGAAAACT
The “PBM E-score” value of the first is lower: -0.0234 for the first, 0.0223 for the second.

Compared with TCCTTACA, AACGAAGT is lower in “PBM E-score” value: -0.0191 for the first, -0.0531 for the second.

First: TCTCCCAA
Second: GCACTACA
The “PBM E-score” value of the first is higher: 0.0611 for the first, -0.142 for the second.

Going from CGCCCCTC to AGGAAACA, the “PBM E-score” value rises from -0.199 to 0.165.

Compared with CGGAAACA, GGGAAACA is lower in “PBM E-score” value: 0.314 for the first, 0.22 for the second.

First: CGTCTACC
Second: AAACTCGA
The “PBM E-score” value of the first is lower: 0.0232 for the first, 0.0301 for the second.

Compared with ACAACGGT, TAAACGGA is higher in “PBM E-score” value: -0.0406 for the first, 0.311 for the second.

Going from GAAACGGA to TCCACGGA, the “PBM E-score” value rises from 0.294 to 0.304.

Compared with ACAACGGG, CAAACGGA is higher in “PBM E-score” value: 0.00646 for the first, 0.267 for the second.

Going from ATAACGGA to ACAACGGA, the “PBM E-score” value rises from 0.278 to 0.314.

Compared with ACCACGGA, GTAACGGA is higher in “PBM E-score” value: 0.107 for the first, 0.304 for the second.

Going from CTAACGGA to CCCACGGA, the “PBM E-score” value falls from 0.284 to 0.157.

First: CCTGTAGA
Second: ACGGCAGC
The “PBM E-score” value of the first is lower: -0.094 for the first, 0.161 for the second.

Compared with AACGGTAC, CTCAAAGC is lower in “PBM E-score” value: 0.187 for the first, 0.114 for the second.

First: ATGAACAA
Second: CCCCATCG
The “PBM E-score” value of the first is higher: 0.154 for the first, -0.0742 for the second.

Compared with ACTCTGTC, ATCACGGG is lower in “PBM E-score” value: -0.139 for the first, -0.164 for the second.

First: TCAACGGA
Second: ATCACGGA
The “PBM E-score” value of the first is higher: 0.315 for the first, 0.307 for the second.

Compared with CCAACGGA, ATCACGGC is higher in “PBM E-score” value: 0.101 for the first, 0.197 for the second.

Compared with GCAACGGA, CAATGCAG is lower in “PBM E-score” value: 0.294 for the first, -0.0658 for the second.

Going from AGCCAGTC to CGAGGATC, the “PBM E-score” value rises from -0.153 to 0.0927.

Going from GAACCTCC to CAATTCAG, the “PBM E-score” value falls from -0.0558 to -0.0853.

First: GGGCCGAC
Second: AGGCCGAG
The “PBM E-score” value of the first is lower: 0.132 for the first, 0.143 for the second.

First: CGGCCGAC
Second: CAGCCGAG
The “PBM E-score” value of the first is higher: 0.381 for the first, 0.275 for the second.

Compared with CGGCCGAG, GGGCCGAA is lower in “PBM E-score” value: 0.372 for the first, 0.243 for the second.

First: CGGCCGAA
Second: AGGCCGAC
The “PBM E-score” value of the first is higher: 0.415 for the first, 0.0134 for the second.

Going from TGGCCGAA to CACCCCCA, the “PBM E-score” value falls from 0.295 to -0.206.

Going from CCAATTGG to TACTGTCA, the “PBM E-score” value falls from 0.041 to -0.0937.

Going from GCTCAAGC to ATGCTAAA, the “PBM E-score” value rises from -0.0698 to 0.0332.

Compared with GATTGATA, TGTTGTAA is higher in “PBM E-score” value: 0.0572 for the first, 0.148 for the second.

Going from ACCATCAG to TCGCCAAA, the “PBM E-score” value rises from -0.101 to -0.0461.

Compared with ACGCCGAC, ACGCCGAA is higher in “PBM E-score” value: 0.198 for the first, 0.343 for the second.

Going from GCGCCGAC to TCGCCGAA, the “PBM E-score” value rises from 0.206 to 0.316.

First: TCGCCGCA
Second: GCGCCGAA
The “PBM E-score” value of the first is lower: 0.0686 for the first, 0.343 for the second.

First: ACGCCGAT
Second: GCGCCGTA
The “PBM E-score” value of the first is lower: 0.151 for the first, 0.247 for the second.

First: AGGTATTG
Second: AAGGATAT
The “PBM E-score” value of the first is lower: -0.0873 for the first, 0.0287 for the second.

Compared with CTCTCCCA, CGGTCGCA is higher in “PBM E-score” value: -0.211 for the first, -0.0193 for the second.

First: TGCCCGAA
Second: ACCAAAGT
The “PBM E-score” value of the first is higher: 0.0801 for the first, -0.0125 for the second.

First: ATGGCCTC
Second: ACGCTTCC
The “PBM E-score” value of the first is lower: -0.106 for the first, 0.0165 for the second.

First: CTAAAGTC
Second: GCGGCACC
The “PBM E-score” value of the first is lower: -0.0167 for the first, 0.23 for the second.

Going from TCGGCACA to CCGGCACA, the “PBM E-score” value rises from 0.307 to 0.314.

Compared with ACGGCATC, CCGGCACC is higher in “PBM E-score” value: 0.0862 for the first, 0.352 for the second.

Going from CCGGCATA to ACGGCACG, the “PBM E-score” value falls from 0.291 to 0.194.

First: CCGGCACG
Second: GCGGCACA
The “PBM E-score” value of the first is higher: 0.288 for the first, 0.129 for the second.

First: ACGGCACA
Second: ACGGCACC
The “PBM E-score” value of the first is higher: 0.0865 for the first, -0.0473 for the second.

Going from CCGGCATC to ACAGCTAA, the “PBM E-score” value falls from 0.322 to -0.0181.

Compared with CGCGGCCC, AATGTTGT is lower in “PBM E-score” value: 0.0857 for the first, -2e-05 for the second.

First: GCTCTTCA
Second: ACACTAGC
The “PBM E-score” value of the first is lower: -0.187 for the first, -0.101 for the second.

Going from CTTCTTGA to ACTGGGCA, the “PBM E-score” value falls from -0.0452 to -0.199.

First: CCGCCTCA
Second: CACCTCAG
The “PBM E-score” value of the first is higher: -0.051 for the first, -0.236 for the second.

First: ACCTAATG
Second: CGGAGTGA
The “PBM E-score” value of the first is lower: -0.284 for the first, 0.153 for the second.

First: GTAGGTTA
Second: ATGCCGAC
The “PBM E-score” value of the first is lower: -0.00416 for the first, 0.243 for the second.

Going from ATGCCGAG to GTGCCGAA, the “PBM E-score” value rises from 0.346 to 0.387.

First: ATGCCGTA
Second: ATGCCGAA
The “PBM E-score” value of the first is lower: 0.196 for the first, 0.408 for the second.

Going from ATGCCGTG to ATGCCAAA, the “PBM E-score” value falls from 0.115 to -0.0656.

Going from CTGCCGAA to GTGCCAAA, the “PBM E-score” value falls from 0.297 to -0.00899.

In the case of CAAGCCTC, the “PBM E-score” value is reported as -0.237.
